MLL CXXC-DNA inh: qHTS Fluorescence Polarization Assay for Inhibitors of MLL CXXC domain - DNA interaction | Histone-lysine N-methyltransferase 2A (Homo sapiens), Q03164 | MLL-CXXC / FITC-HOXA9 DNA fluorescence polarization | Potency, µM (top dose mostly 115 µM), without a hit: top-dose activity change, negative = inhibition, most hits filed as inhibitors | actives 0.037% (n = 290,000); active = well fitted inhibition curve with a large enough effect in the polarisation, with a control signal flat, not every such curve was filed as active; inconclusive = small, poorly fitted or top-dose-only effect, or effect the other way, or a change in a side signal; inactive = no such curve, though single readings can be large or run the other way; the % refers to the polarisation; note: potency is the fitted concentration of half-maximal effect
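Purified MLL-CXXC (added from a 7 uM solution) was preincubated 5 min at ambient with pinned compounds in 50 mM Tris-HCl pH 7.5, 50 mM NaCl, 1 mM DTT, 0.05% BSA. Fluorescein-labeled HOX-A9 DNA (50 nM solution) followed, 30 min, then polarization read.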
GAA inh: qHTS Assay for Inhibitors of Human alpha-Glucosidase as a Potential Chaperone Treatment of Pompe Disease; Potency, µM (doses to about 76.9 µM), inactives show top-dose activity change, negative = inhibition, hits mostly inhibitors; purified human GAA, 4-MU-alpha-glucoside fluorescence; actives 0.005% (n = 200,000);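 note: potency is the fitted concentration of half-maximal effect; plate controls were uninhibited enzyme wells for no effect and no-enzyme background for full effect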
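Compounds are titrated up to 77 uM against 4 nM human enzyme. Substrate 4-methylumbelliferyl-alpha-D-pyranoside (400 uM) reacts 20 min at room temperature in pH 5.0 buffer; liberated 4-methylumbelliferone is read at 440 nm.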
aGlu spleen mod: qHTS Assay for Inhibitors and Activators of Human alpha-Glucosidase From Spleen Homogenate. actives 0.006% (n = 240,000). Potency, µM (doses to about 79.9 µM), without a hit: top-dose activity change, negative = inhibition, most hits filed as inhibitors. Lysosomal alpha-glucosidase (Homo sapiens), P10253. human spleen homogenate, 4-MU-alpha-glucoside fluorescence;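 note: potency is the fitted concentration of half-maximal effect; 0% = enzyme with vehicle and -100% = no enzyme basal signal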
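Enzyme source: human spleen homogenate, 1 ug/well. Buffer 50 mM citric acid/K phosphate pH 5.0, 0.01% Tween-20. 4-MU-alpha-glucoside 1 mM; 37 C x 40 min; NaOH/glycine stop; fluorescence.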
Menin MLL FP FL: qHTS Assay for Inhibitors Targeting the Menin-MLL Interaction in MLL Related Leukemias: Competition With Fluorescein Labeled MLL-derived Peptide; Fluorescence polarization, fluorescein-MLL peptide displacement from menin; FP activity change, % at 61.4 µM; 290,000 tested, under 10 active; active = well fitted curve in the direction sought with a large enough effect in the polarisation, not every such curve was filed as active; inconclusive = small, poorly fitted or top-dose-only effect, or effect the other way, or a change in a side signal; inactive = no such curve, though single readings can be large or run the other way; the % refers to the polarisation; note: % of control where 0% means no effect
Menin-MLL TR inh: qHTS Assay for Inhibitors Targeting the Menin-MLL Interaction in MLL Related Leukemias: Competition With Texas Red Labeled MLL-derived Mutant Peptide; actives 0.23% (n = 270,000); Menin + Texas Red MLL mutant peptide, fluorescence polarization; O00255; Potency, µM (highest dose often 61.6 µM), for the others: at the highest dose FP activity change, negative = inhibition, most hits filed as inhibitors; AID 1768, 2009; active = well fitted inhibition curve with a large enough effect in the polarisation, with a control signal flat, not every such curve was filed as active; inconclusive = small, poorly fitted or top-dose-only effect, or effect the other way, or a change in a side signal; inactive = no such curve, though single readings can be large or run the other way; the % refers to the polarisation; note: potency is the fitted concentration of half-maximal effect; % of control where 0% means no effect
Target sequence (O00255 whole entry, looked up): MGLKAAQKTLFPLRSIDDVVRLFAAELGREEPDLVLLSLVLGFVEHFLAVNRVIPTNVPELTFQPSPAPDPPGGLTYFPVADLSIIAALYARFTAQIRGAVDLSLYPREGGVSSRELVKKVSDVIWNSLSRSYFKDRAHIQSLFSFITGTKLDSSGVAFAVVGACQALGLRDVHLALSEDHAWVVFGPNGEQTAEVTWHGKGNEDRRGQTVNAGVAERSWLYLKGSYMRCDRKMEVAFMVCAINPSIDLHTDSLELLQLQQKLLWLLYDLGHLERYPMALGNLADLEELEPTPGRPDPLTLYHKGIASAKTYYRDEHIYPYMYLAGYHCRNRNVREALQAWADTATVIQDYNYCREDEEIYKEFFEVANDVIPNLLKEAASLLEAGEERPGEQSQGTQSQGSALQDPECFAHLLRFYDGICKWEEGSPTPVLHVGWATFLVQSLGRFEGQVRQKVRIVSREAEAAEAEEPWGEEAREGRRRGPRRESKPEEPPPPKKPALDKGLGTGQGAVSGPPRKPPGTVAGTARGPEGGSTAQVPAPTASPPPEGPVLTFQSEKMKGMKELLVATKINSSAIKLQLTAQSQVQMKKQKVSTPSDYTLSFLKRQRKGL
GAA glycogen mod: qHTS Assay for Inhibitors and Activators of Human alpha-Glucosidase Cleavage of Glycogen; actives 0.38% (n = 300,000); Lysosomal alpha-glucosidase (Homo sapiens), P10253; AID 2100, 2009; recombinant GAA, glycogen substrate, Amplex Red glucose oxidase fluorescence; Potency, µM (titrated, usually from 76.4 µM), for the others: top-dose activity change, negative = inhibition, actives largely listed as inhibitors;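 note: potency is the fitted concentration of half-maximal effect; 0% = full enzyme reaction and -100% = no-enzyme basal signal; the screen sought inhibitors and activators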
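Natural-substrate format: glycogen cleavage by 4 nM human enzyme, glucose read by Amplex Red coupling (Ex 573, Em 610 nm). Normalized to enzyme and no-enzyme controls.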
MLL CXXC Fl: qHTS Fluorescence Polarization (FP) Assay for Inhibitors of MLL CXXC domain - DNA interaction: Fluorescein FP. shares compounds with MLL CXXC-DNA inh. actives 70% (n = 200). MLL CXXC-DNA binding, fluorescein FP. AID 624160, 2012. Potency, µM (doses to about 345 µM), for the others: at the highest dose activity change, negative = inhibition, hits mostly inhibitors; note: potency is the fitted concentration of half-maximal effect; nearly all actives have a fitted effect of over 80% in size
MLL CXXC FP-TR: qHTS Fluorescence Polarization (FP) Assay for Inhibitors of MLL CXXC domain - DNA interaction: Texas Red FP | shares compounds with MLL CXXC-DNA inh | MLL CXXC-DNA binding, Texas Red fluorescence polarization | Potency, µM (top dose mostly 345 µM), for inactives: at the highest dose activity change, negative = inhibition, actives largely listed as inhibitors | actives 40% (n = 200) | AID 624161, 2012; note: potency is the fitted concentration of half-maximal effect; % is set by controls: 0 for no effect and ±100 for the full control effect; nearly all actives have a fitted effect of over 75% in size
MLL CXXC TRF: qHTS Fluorescence Polarization (FP) Assay for Inhibitors of MLL CXXC domain - DNA interaction: HTRF Assay; shares compounds with MLL CXXC-DNA inh; MLL CXXC-DNA binding, HTRF, biochemical; Potency, µM (series often up to 172 µM), inactives show top-dose activity change, negative = inhibition, most hits filed as inhibitors; actives 30% (n = 210); AID 624162, 2012; note: % is set by controls: 0 for no effect and ±100 for the full control effect; nearly all actives have a fitted effect of over 80% in size
Starred values were filed as active, the others as inactive; i = inactive; u = inconclusive; x = no result given; [ ] = dose if it differs, or a comment. Only some compounds are listed: those with a hit (about 0.45% of all), similar ones and a draw of the others. Unless noted, calls come from the whole dose curve; as a rule, active = well fitted curve in the direction sought with a large enough effect; inconclusive = small, poorly fitted or top-dose-only effect, or another doubt; inactive = no such curve, though single readings can be large; an effect the other way counts as inactive or inconclusive.

SMILES	MLL CXXC-DNA inh	GAA inh	aGlu spleen mod	Menin MLL FP FL	Menin-MLL TR inh	GAA glycogen mod	others
Cc1cc(OCc2cc(C(=O)N(C)C(C)c3ccccn3)no2)cc(C)c1Cl (stereo not given)	-2%	x	x	-1	27%	-11%[76.3 µM]
CC(C)NC(=O)c1ccc(S(=O)(=O)N(C)C)cc1	2%	0%	5%	-2	10%	23%
O=C(Nc1cc(C(=O)Nc2ccc(S(=O)(=O)O)cc2S(=O)(=O)O)cc(C(=O)Nc2ccc(S(=O)(=O)O)cc2S(=O)(=O)O)c1)Nc1cc(C(=O)Nc2ccc(S(=O)(=O)O)cc2S(=O)(=O)O)cc(C(=O)Nc2ccc(S(=O)(=O)O)cc2S(=O)(=O)O)c1	3.5µM*	x	8%	u	u	x	MLL CXXC Fl=4.5µM*;MLL CXXC FP-TR=11µM*;MLL CXXC TRF=3.1µM*
CCCCC1OC2(C)OC(=N)C1(C#N)C(C#N)(C#N)C2c1ccccc1 (stereo not given)	22µM*	u	6%	u	-27%	10%	MLL CXXC Fl=28µM*;MLL CXXC FP-TR=u;MLL CXXC TRF=-5%
Nc1c(C(=O)c2ccccc2)sc2snc(SCC(=O)c3ccccc3)c12	u	-1%	-6%	u	u	-27%	MLL CXXC Fl=i;MLL CXXC FP-TR=-5%;MLL CXXC TRF=11%
COc1ccc(OC)c(-c2cc(C(=O)Nc3cnn(Cc4ccc(Cl)cc4Cl)c3)no2)c1	x	x	x	x	x	11%[76.3 µM]
O=c1oc2ccccc2c2oc3cc(O)c(O)cc3c12	8%	x	0%	1	u	28µM*
COc1ccc(C(=O)N2CCC[C@@]3(CCN(CC(C)C)C3)C2)cc1	x	x	1%	2	-16%	x
COCCCNC(=S)N/N=C/c1ccc(O)cc1	0%	-1%	11%	6	x	32µM*
CN(C)c1cc2c(cc1NC(=O)c1ccc(F)cc1)n(C)c(=O)n2C	x	x	x	x	x	-8%[76.3 µM]
Cc1ccc(/C=N/Nc2ccc(Cl)nn2)cc1	-20%	x	6%	3	x	3%
COc1ccc(-c2nn(-c3ccccc3)cc2/C=C/C(=O)OCC(=O)Nc2ccc(C#N)cc2)cc1	u	5%	-1%	6	u	8%	MLL CXXC Fl=68%;MLL CXXC FP-TR=u;MLL CXXC TRF=5%
CC(=O)c1ccc(N2CCOCC2)cc1O	x	x	2%	0	-12%	x
Cc1ccccc1C(=O)NNc1ccc(-c2csnn2)cc1	-6%	-2%	6%	2	x	16µM*
COc1ccc(N2CCN(C(=O)CSc3nnc(-c4cc5ccccc5cc4O)n3C)CC2)cc1	-9%	1%	7%	-1	-3%	-14%
CSC1=C(C#N)C(=O)NC(c2ccccc2O)S1 (stereo not given)	13µM*	x	-2%	4	x	3%	MLL CXXC Fl=80µM*;MLL CXXC FP-TR=44%;MLL CXXC TRF=u
CN(C)Cc1ccccc1-c1cncnc1Nc1ccc(F)cc1	x	x	3%	0	-12%	x
COc1ccccc1N1C(=O)c2ccccc2NC1c1ccncc1 (stereo not given)	2%	-9%	-14%	0	-2%	-1%
Cc1nc2cc(C(=O)O)ccc2s1	-7%	-1%	2%	0	-7%	1%
O=[N+]([O-])c1ccc(Oc2ccc(S(=O)(=O)Nc3ccccc3)cc2)cc1	-4%	-10%	-3%	3	u	0%
COc1ccccc1/C=C1/C(=O)ON=C1C	u	x	x	-7	-3%	0%	MLL CXXC Fl=100µM*;MLL CXXC FP-TR=126µM*;MLL CXXC TRF=-14%
O=C1C2Sc3[nH]c(=O)sc3C(c3ccccc3)C2C(=O)N1c1ccc(Cl)cc1 (stereo not given)	-4%	2%	-2%	3	u	28µM*
Cn1nc(-c2ccc(Cl)cc2)nc2c(=O)n(C)c(=O)nc1-2	32µM*	4%	3%	u	u	-3%	MLL CXXC Fl=142µM*;MLL CXXC FP-TR=u;MLL CXXC TRF=48%
Cc1cccc(-n2c(C)cc(C=C3C(=O)c4ccccc4C3=O)c2C)c1	32µM*	-6%	-13%	u	u	8%	MLL CXXC Fl=142µM*;MLL CXXC FP-TR=u;MLL CXXC TRF=41%
COc1cc(/C=C2/NC(=O)N(Cc3ccccc3F)C2=O)ccc1O	0%	-6%	0%	9	u	22µM*
SMILES	MLL CXXC-DNA inh	GAA inh	aGlu spleen mod	Menin MLL FP FL	Menin-MLL TR inh	GAA glycogen mod	others
COc1cc(/C=C2\C(=O)NN(c3ccccc3)C2=O)cc([N+](=O)[O-])c1O	25µM*	-1%	-3%	7	u	u	MLL CXXC Fl=45µM*;MLL CXXC FP-TR=113µM*;MLL CXXC TRF=26%
N.N.O=C(O)C1(C(=O)O)CCC1.[Pt]	u	x	-3%	u	6%	x	MLL CXXC Fl=8%;MLL CXXC FP-TR=u;MLL CXXC TRF=49µM*
CCOC(=O)/C(=C/C=C1\Sc2cc(OCC)c(OCC)cc2N1CC)C(C)=O	u	u	0%	u	-23%	0%	MLL CXXC Fl=0.56µM*;MLL CXXC FP-TR=u;MLL CXXC TRF=61%
Clc1ccc(Oc2ncnc3oc(-c4ccccc4)cc23)cc1	7%	6%	5%	-2	10µM*	-1%
CC1=C(C)C[C@@]23CCCN2C(=O)CCC[C@H]3C1	x	x	0%[181 µM]	5[138 µM]	6%[138 µM]	x
N#Cc1nc(Cc2ccccc2)oc1NCCN1CCOCC1	-3%	-3%	1%	1	0%	-6%
O=C(O)CN1C(=O)/C(=C\c2cccc(OCc3ccc(Cl)cc3Cl)c2)SC1=S	u	x	x	1	54%	8%[76.3 µM]	MLL CXXC Fl=u;MLL CXXC FP-TR=23%;MLL CXXC TRF=-103%
COc1ccc2nc(C)cc(Nc3ccc(Cl)c(Cl)c3)c2c1	x	x	x	x	x	-1%[76.3 µM]

Screening results from PubChem.
